High-throughput results deposited in PubChem by National Center for Advancing Translational Sciences (NCATS).
This is a sample that favours compounds with a hit; in the whole collection about 6.1% have one here.
D1 potentiator: Potentiators of Human D1 Dopamine Receptor: qHTS | D(1A) dopamine receptor (Homo sapiens), P21728 | HEK293 TREx D1 cells, calcium flux, dopamine EC20 potentiation | potentiation, % at 10 µM | 0.036% of 360,000 active | AID 504651, 2011; in the data active = potentiation above about 30%
D1 ag: Allosteric Agonists of the Human D1 Dopamine Receptor: qHTS. D(1A) dopamine receptor (Homo sapiens), P21728. HEK293 T-REx D1 cells, calcium flux, agonist mode. activation, % at 2 µM. 1% of 360,000 active; in the data active = activation above about 30%
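Tetracycline-induced HEK293 TREx D1 cells, force-coupled to calcium signalling, were dye-loaded with a no-wash calcium kit. Compound was pin-added after a 10 s baseline. Fluorescence was read kinetically at 1 cycle/s for 180 s, with calcium rises flagged as agonism.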
ERG-DNA inh: qHTS for Small Molecule Inhibitors of the ERG Ets/DNA interaction. fluorescence polarization, His-ERG Ets domain / labelled DNA. Potency, µM (top dose mostly 76.9 µM), most hits filed as inhibitors. 0.028% of 370,000 active. AID 624246, 2012; active = well fitted inhibition curve with a large enough effect in the polarisation, with a control signal flat; inconclusive = small, poorly fitted or top-dose-only effect, or effect the other way, or a change in a side signal; inactive = no such curve, though single readings can be large or run the other way; the % refers to the polarisation;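 also: polarization taken with two DNA probes labelled with fluorescein and Texas red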
Target sequence (P11308 whole entry, looked up, the tested form may be a part): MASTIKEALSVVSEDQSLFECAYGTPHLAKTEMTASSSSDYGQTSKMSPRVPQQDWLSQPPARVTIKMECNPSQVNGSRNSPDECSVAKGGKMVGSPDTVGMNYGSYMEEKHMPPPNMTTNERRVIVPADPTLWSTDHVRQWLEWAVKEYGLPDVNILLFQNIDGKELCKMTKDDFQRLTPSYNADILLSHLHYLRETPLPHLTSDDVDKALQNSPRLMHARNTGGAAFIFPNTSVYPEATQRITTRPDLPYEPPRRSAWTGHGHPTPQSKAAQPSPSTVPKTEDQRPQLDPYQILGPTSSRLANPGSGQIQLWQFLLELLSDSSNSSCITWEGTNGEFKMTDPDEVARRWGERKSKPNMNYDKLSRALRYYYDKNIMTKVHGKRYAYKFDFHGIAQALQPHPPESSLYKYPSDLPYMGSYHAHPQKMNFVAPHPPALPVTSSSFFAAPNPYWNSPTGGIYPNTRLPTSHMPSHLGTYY
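His-tagged ERG Ets domain (1 uM in the protein solution; 300mM KCl, 50mM Tris-HCl, 1mM EDTA, 1mM DTT, pH 7.5) received compound, then a probe mix of 5 nM fluorescein-DNA and 100nM Texas-615-DNA. Fluorescence polarization was read for both dyes.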
DRD3 agonist: qHTS of D3 Dopamine Receptor Agonist: qHTS; D3R DiscoveRx beta-arrestin cells, luminescence, 90 min; D(3) dopamine receptor (Homo sapiens), P35462; 0.58% of 410,000 active; AID 652048, 2013; max activation, %; in the data active = max activation above about 30%
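Agonist mode: compounds and dopamine controls were applied to plated cells for 90 min at 37 degrees C after an overnight attachment at 1500 cells/well. Luminescent read-out followed 30 - 60 minutes at room temperature with DiscoveRx detection reagent.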
DRD3 antagonist: qHTS of D3 Dopamine Receptor Antagonist: qHTS; D(3) dopamine receptor (Homo sapiens), P35462; D3R cells, DiscoveRx beta-arrestin luminescence, antagonist mode; hits give low values; max response, negative = inhibition, %; 2.5% of 360,000 active; AID 652054, 2013; in the data active = max response below about -50%; inconclusive = no clear call, values can overlap the other calls
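Cells expressing the human receptor were seeded at 1500 cells/well, incubated overnight at 37 degrees C in 5% CO2, then exposed to library compounds with dopamine controls for 90 minutes at 37 degrees C before luminescent detection.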
D1 antag: Antagonist of Human D 1 Dopamine Receptor: qHTS | HEK293 TREx D1 cells, calcium flux, dopamine EC80; hits give low values | activity change, negative = inhibition, % at 10 µM | 3.2% of 360,000 active | AID 504652, 2011; in the data active = activity change below about -30%
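After overnight tetracycline induction at 30 C, force-coupled D1 HEK293 cells took up a no-wash calcium dye at room temperature. Compounds were added and monitored 180 s, and the response to EC80 dopamine was then recorded.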
A number is an active result; 0 = inactive; ? = inconclusive; - = not tested or not shown.

SMILES	D1 potentiator	D1 ag	ERG-DNA inh	DRD3 agonist	DRD3 antagonist	D1 antag
Fc1ccccc1Nc1nc2ccccc2o1	0	0	0	0	0	0
COc1ccc(C2(CNC(C)=O)CCOCC2)cc1OC	-	0	0	0	0	-35
COC(=O)C(Sc1nc(C)cc(C)c1C#N)c1ccccc1 (stereo not drawn)	0	0	-	0	0	-32
CSc1nc2ccccc2n1Cc1cccc([N+](=O)[O-])c1	0	0	0	0	?	0
Cc1ccc(CN2CCCNC2=O)cc1	0	0	0	0	0	0
O=Cc1c[nH]c2ccc(C(=O)c3ccccc3)cc12	0	0	0	0	0	0
C(=C\c1ccccc1)/CN1CCN(C(c2cc3ccccc3o2)c2nnnn2-c2ccc3c(c2)OCCO3)CC1 (stereo not drawn)	-	-	-	0	-89.0	-
C/C(=N\NC(=O)c1nnn(-c2nonc2N)c1-c1ccc2c(c1)OCO2)c1ccccc1	0	34	0	0	0	0
CCOC(=O)N1CCN(/C=C(\C#N)c2nc3ccccc3s2)CC1	0	32	0	0	0	0
CCOC(=O)[C@@H]1[C@H]2COc3cc(OC)ccc3[C@@H]2N2C(=O)N(c3ccc(Cl)cc3)C(=O)[C@]12C	-	-	0	34	0	-
N=c1sccn1CC(=O)NCCc1ccc(Cl)cc1Cl	0	0	0	0	-50.0	-
c1ccc(C2=NN(c3ccccc3)CC2)cc1	0	0	0	0	0	0
COc1ccc(S(=O)(=O)NCc2ccccn2)cc1OC	0	0	0	0	0	0
CC(NCc1ccc(OCc2ccc(Cl)cc2)cc1)C(O)c1ccccc1 (stereo not drawn)	0	38	0	0	0	0
COc1ccc2oc(-c3ccc(NC(=O)c4ccc(N5CCOCC5)c([N+](=O)[O-])c4)cc3)nc2c1	0	0	0	54	0	0
O=C(NCC1CCCN(Cc2cccc(OCCO)c2)C1)c1ccc(F)cc1 (stereo not drawn)	0	0	0	0	0	0
CSc1ccc(/C=N/NC(=O)c2ccc3nc[nH]c3c2)cc1	-	-	-	0	0	-
CSc1ccc(NC(=O)NCCCN2CCC(Cc3ccccc3)CC2)cc1	0	196	0	0	?	0
CCc1ccc(CN2CCC(n3nccc3NC(=O)c3cccc(F)c3)CC2)cc1	0	0	0	0	0	0
O=C(NCc1ccco1)c1ccc2c(c1)N(Cc1ccc(Cl)cc1)CCS2	0	0	0	0	0	-37
Cc1nnc(NC(=O)c2ccc(S(=O)(=O)N3CCCCCC3)cc2)o1	0	0	0	0	-72	0
NCCCCCc1cn([C@@H](CO)C(=O)NCCCCCCCCCCC(=O)N2CCNCC2)nn1	0	0	0	0	0	-31.6
COc1ccc(-c2noc(N3CCC(C(=O)Nc4cc(OC)ccc4OC)CC3)n2)cc1	0	0	0	0	0	0
CC(C)(C)n1nc2c(c1NC(=O)c1ccc(C(F)(F)F)cc1)CS(=O)(=O)C2	0	0	0	0	0	0
COc1cc(OC)c(NC(=S)Nc2cccc(C(C)=O)c2)cc1Cl	0	0	0	0	-59.7	0
SMILES	D1 potentiator	D1 ag	ERG-DNA inh	DRD3 agonist	DRD3 antagonist	D1 antag
O=C1C2CCCCC2C(=O)N1c1ccc(NC2CCN(Cc3ccccc3)CC2)c([N+](=O)[O-])c1 (stereo not drawn)	0	0	0	0	0	0
COC(=O)c1ccc(/C=N/NC(=O)CCSc2nc3ccccc3s2)cc1	0	0	-	-	-	0
COc1ccc(CCNS(=O)(=O)c2ccc([N+](=O)[O-])cc2)cc1OC	0	0	0	0	0	0
O=C(CCN1CCCCC1)Nc1ccc(Br)cc1	0	0	0	0	-69	0
CCN1CCN(c2nc3c(C)cccn3c(=O)c2/C=C(\C#N)S(=O)(=O)c2ccccc2)CC1	0	0	0	0	0	0
Cc1ccc(NC(=O)Cn2cnc3c(cnn3C(C)(C)C)c2=O)cc1	0	0	0	0	?	0
CCC1C(c2ccccc2)=CCC(C(=O)O)C1C (stereo not drawn)	-	-	0	0	0	-
O=C(CSC1=NS(=O)(=O)c2cc(Cl)ccc2N1)Nc1ccccc1C(F)(F)F	0	0	0	0	0	0
Cc1ccccc1/C=C/c1cc[n+](C)cc1	0	0	0	0	0	0
CCC(NC(=O)c1cccc(Cn2cc([N+](=O)[O-])cn2)c1)c1ccc(C(C)C)cc1 (stereo not drawn)	0	0	0	0	-53	-
c1ccc(-c2nn3c(Cn4cnc5ccccc54)nnc3s2)cc1	0	0	0	0	0	-33
Cc1ccc2nc(Cl)c3cc(C(=O)NCCCN4CCCC4)sc3c2c1	0	0	0	0	-59	0
CCOC(=O)c1c(C)[nH]c(C2=NNC(=Nc3ccccc3OC)SC2)c1C	0	0	0	0	0	0
CN(CC(=O)Nc1cc([N+](=O)[O-])ccc1Cl)Cc1ccc(Br)cc1	0	0	-	0	-85	0
CC1(C)Cc2c(sc(NC(=O)c3ccc(C(=O)c4ccccc4)cc3)c2C(N)=O)C(C)(C)N1	0	112	0	0	-50	0
COc1ccc(/C(C)=N/Nc2ccc(C(=O)O)cc2)cc1OC	0	0	0	0	0	-31
COc1cc(C(=O)N2CCCCC2)ccc1OCC(=O)Nc1ccc(F)cc1	0	0	0	0	0	0
CCOC(=O)/C=C/C(=O)Nc1cc(S(=O)(=O)Nc2ccc(OC)cc2)ccc1N1CCOCC1	0	0	0	0	0	0
COC(=O)c1cc(Cl)c(NC(=O)c2ccc(F)cc2)cc1OC	0	0	0	0	0	0
CC(=O)N=C1SC2CS(=O)(=O)CC2N1c1c(Cl)cccc1Cl (stereo not drawn)	0	0	0	0	0	0
CCOc1ccc(NC(=S)N(CCCN2CCCC2)Cc2cccn2Cc2ccc(Cl)cc2)cc1	0	0	0	0	0	-48
CNC[C@H](CC1CCCCC1)NC[C@H](Cc1ccccc1)NCCC12CC3CC(CC(C3)C1)C2	0	32	0	0	0	0
COc1cccc(NC(=O)CN(c2ccccc2OC)S(=O)(=O)c2cccs2)c1	0	0	0	0	0	0
CC(C)C[C@H]1C(=O)N2CCC[C@H]2[C@]2(O)O[C@](NC(=O)[C@@H]3C=C4c5cccc6[nH]c(Br)c(c56)CC4N(C)C3)(C(C)C)C(=O)N12 (stereo partly drawn)	0	0	0	0	0	-42
Cc1cccc(C)c1NC(=O)CNC(=O)c1ccc(N2CCCC2=O)cc1	0	0	0	0	0	0
CCOC(=O)c1c(NC(=O)COc2cccc(C)c2C)sc2c1CCCCC2	0	0	0	0	-	-44
